Experimental data as given in PubChem BioAssay AID1903 (Southern Research Specialized Biocontainment Screening …, 2009).
Several values for one entry are separate records, joined by “and”; a condition that tells them apart may be missing. Equal values may be shown once. The campaign covered roughly 310,000 compounds. About 1,200 (0.39%) were called active. No rule for the calls is given here. The list is a sample of the results. Results with a measured potency or affinity are listed apart.

target: Large T antigen (Simian virus 40) (UniProt P03070); assay: TAg ATPase/helicase activity blockers – biochemical (AID 1903); details: SV40 large T antigen ATPase/helicase inhibition assay; at 20 µM; stronger effect = higher value
Sequence (P03070 whole entry, looked up): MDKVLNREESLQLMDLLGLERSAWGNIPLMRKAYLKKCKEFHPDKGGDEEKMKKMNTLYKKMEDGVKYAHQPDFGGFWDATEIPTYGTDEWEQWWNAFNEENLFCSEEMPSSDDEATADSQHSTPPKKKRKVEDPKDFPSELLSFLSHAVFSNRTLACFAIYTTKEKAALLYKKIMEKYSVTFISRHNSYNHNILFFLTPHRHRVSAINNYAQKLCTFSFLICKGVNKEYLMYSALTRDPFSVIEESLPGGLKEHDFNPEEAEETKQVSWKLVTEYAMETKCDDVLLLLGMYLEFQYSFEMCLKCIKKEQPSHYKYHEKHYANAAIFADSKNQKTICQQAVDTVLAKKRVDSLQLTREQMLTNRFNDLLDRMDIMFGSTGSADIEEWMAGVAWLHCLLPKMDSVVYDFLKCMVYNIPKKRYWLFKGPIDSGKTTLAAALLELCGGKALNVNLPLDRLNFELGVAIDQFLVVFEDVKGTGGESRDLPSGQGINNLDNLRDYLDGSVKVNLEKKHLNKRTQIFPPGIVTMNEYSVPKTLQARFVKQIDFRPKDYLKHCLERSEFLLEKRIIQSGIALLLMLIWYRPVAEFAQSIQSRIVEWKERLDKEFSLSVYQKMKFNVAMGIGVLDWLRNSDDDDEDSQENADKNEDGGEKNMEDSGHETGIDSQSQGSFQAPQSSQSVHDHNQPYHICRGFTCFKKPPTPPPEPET

inhibition, inactive:
CCOC(=O)C1(CCc2ccccc2)CCN(C(=O)c2cccc(C)n2)CC1 4.43%
CCc1nnc(NS(=O)(=O)c2ccc(NC(=O)c3cccc4ccccc34)cc2)s1 11.1%
CCc1nnc(NS(=O)(=O)c2ccc(NC(=O)c3cc4ccccc4oc3=O)cc2)s1 -3.35%
O=C(c1cc(-c2ccccc2Cl)nc2ccccc12)N1CCC1 8.29%
O=C1N/C(=N/S(=O)(=O)Cc2ccccc2)S/C1=C/c1ccc2c(c1)OCO2 22.1%
COc1ccc(C(=O)C[n+]2cccc(C(N)=O)c2)cc1 1.66%
O=C1OC(c2ccc(O)cc2)(c2ccc(O)cc2)c2ccccc21 9.29% and 0.77%
Cc1cc(O)ccc1C1(c2ccc(O)cc2C)OC(=O)c2ccccc21 4.57%
COCCNC(=O)c1c[nH]n2c(=O)cc(C3CCN(C(=O)OC(C)(C)C)CC3)nc12 6.9%
CCN1CCN(c2ccc(NC(=O)c3cccc(OCc4ccccc4)c3)cc2)CC1 8.98%
O=C1C2C3C=CC(CC3)C2C(=O)N1/N=C/c1ccccc1O (stereo not drawn) -0.603%
O=C1C2C3C=CC(CC3)C2C(=O)N1/N=C/c1ccc(O)cc1 (stereo not drawn) 22.8%
COc1ccccc1/C=N/N1C(=O)C2C3C=CC(CC3)C2C1=O (stereo not drawn) 5.91%
COc1cc(/C=N/N2C(=O)C3C4c5ccccc5C(c5ccccc54)C3C2=O)ccc1O (stereo not drawn) 19.2%
O=C(CSc1nnnn1C1CCCC1)Nc1ccccc1F 14%
COC(=O)c1sc(-c2cccs2)cc1N 20%
CC(=O)Nc1nnc(SCc2ccc(C(=O)Nc3ccccc3F)cc2)s1 5.26%
CC1(C)CC(=O)C(N=Nc2ccc(-c3ccccc3)cc2)=C(O)C1 28.9%
Oc1ccc(N=Nc2ccccc2)cc1 18.4%
O=C(O)c1ccccc1C(=O)Nc1ccccc1NC(=O)c1ccccc1C(=O)O 5.06%
O=C(NC1=NN(c2ccccc2)CC1)Nc1ccccc1F -6.18%
CCCSc1oc(-c2ccco2)nc1S(=O)(=O)c1ccccc1 1.06%
COc1cc(SC)ccc1C(=O)NCCc1c[nH]c2ccccc12 8.89%
CC(C)(C)NC(=O)CSCc1c(Cl)cccc1Cl 3.06%
COc1ccc(OC)c(-c2c3c([nH]c(=S)c2C#N)CCCC3)c1 20.7%
N#Cc1c(-c2ccc(Cl)cc2)c2c([nH]c1=S)CCCC2 25.6%
COc1ccc(-c2c3c([nH]c(=S)c2C#N)CCC3)cc1 34.4%
N#Cc1c(-c2ccncc2)c2c([nH]c1=S)CCCC2 16.1%
O=C(CN1C(=O)/C(=C/c2ccc(C(F)(F)F)cc2)Sc2ccccc21)NCCCN1CCOCC1 6.23%
O=[N+]([O-])c1ccc(N2CCN(c3ccccn3)CC2)c(Cl)c1 9.91%
O=C(CSc1nnc(-c2ccco2)c(-c2ccco2)n1)c1ccccc1 -0.39%
CSc1nnc(-c2ccco2)c(-c2ccco2)n1 54.2%
COc1ccc(-n2nnnc2SCC(=O)NCCc2ccccc2)cc1OC 5.41%
Cc1cccc(-c2noc(CNC(=O)c3ccc4c(c3)OCO4)n2)c1 9.48%
CC(CCc1ccccc1)NC(=O)CCc1cn(C)c2ccccc12 (stereo not drawn) 8.16%
CCCCC(CC)CNC(=O)c1cccs1 (stereo not drawn) 0.58%
CCCCC(CC)CNC(=O)c1ncn[nH]1 (stereo not drawn) 9.07%
CC1(C)CN(c2ccc(N3CC(C)(C)C3=O)cc2)C1=O 7.74%
CC1(C)CN(c2ccc(F)cc2)C1=O 10%
CC1CCCC(C)N1/N=C/c1ccc(O)c(O)c1 (stereo not drawn) 32.1%
Oc1ccc(N=Cc2ccc(OCc3ccccc3)cc2)cc1 15.6%
Oc1ccc(/C=N/N=C/c2ccc(O)cc2)cc1 27.4%
COc1ccc(/C=N/N=C/c2ccc(OC)c(O)c2)cc1O 1.26%
CCn1c(CNC(=O)c2ccco2)nnc1SCC(=O)Nc1ccc(Br)cc1F 3.84%
CCN(CC)S(=O)(=O)c1ccc(Cl)c(NC(=O)COc2ccc(OC)cc2)c1 21.5%
COc1ccccc1Cn1cccc1C=O -6.2%
Cc1ccc(CCNC(=O)C2CCC(=O)N2Cc2ccc(F)cc2)cc1 (stereo not drawn) 8.48%
CC(=O)Nc1ccc2[nH]ccc2c1 18.6%
C/C(=N\O)c1ccc2[nH]ccc2c1 8.8%
COc1ccc(/C=N/NC(=S)NCC2CCCO2)cc1 (stereo not drawn) 7.07%
COc1cc(/C=N/NC(=O)C(=O)NCc2ccco2)cc(Cl)c1O 28.7%
COc1cccc(/C=N/NC(=O)CNC(=O)c2ccco2)c1O 23.9%
COc1cc(/C=N/NC(=O)C(=O)NCC2CCCO2)cc(Cl)c1O (stereo not drawn) 22.2%
O=C(NCC1CCCO1)C(=O)N/N=C/c1ccc(O)c(Cl)c1 (stereo not drawn) 30.4%
O=C(CNC(=O)c1ccco1)N/N=C/c1ccc(O)c([N+](=O)[O-])c1 -0.16%
Oc1c(Br)cc(/C=N/NC(=S)NCC2CCCO2)cc1Br (stereo not drawn) 27.3%
COc1cc(/C=N/NC(=O)C(=O)NCc2ccco2)cc(Br)c1O 29.1%
COc1ccc(OC)c(S(=O)(=O)N2CCC(C(=O)NC3CCCC3)CC2)c1 8.53%
NC(=O)CC(NC(=O)Cc1cccc2ccccc12)c1ccc(NC2CC3CCC2C3)c([N+](=O)[O-])c1 (stereo not drawn) 17.8%
O=C(CCn1c(=O)oc2ccccc21)N1CCN(c2ccc(F)cc2)CC1 2.5%
COC(=O)C1=C(C)NC(=O)NC1c1ccco1 (stereo not drawn) 8.25%
C=CCOc1ccc(Oc2cc(C)nc(SC)n2)nn1 19.1%
CCCOC(=O)c1cccc(NC(=O)C(C)(C)C)c1 -1.32%
O=C(CNC(=S)N(Cc1ccccc1Cl)C1CCCC1)NCCN1CCOCC1 3.17%
COc1cccc(O)c1CN1CCCC(C(=O)c2cccc(C(F)(F)F)c2)C1 (stereo not drawn) 4.62%
Cn1c(=O)c([N+](=O)[O-])c(NCC(O)c2ccccc2)c2ccccc21 (stereo not drawn) 21.3%
Cn1c(=O)[nH]c(=O)c2c1nc(CN1CCN(c3cccc(Cl)c3)CC1)n2CCc1ccccc1 1.29%
COc1ccc(-c2c(C#N)c(N)n(N)c(=O)c2C#N)cc1Cl 3.3%
COc1ccc(/C=C2/N=C3CCCCCN3C2=O)cc1OC 6.08%
COc1ccc(/C=C2\N=C3CCCCCN3C2=O)cc1 3.96%
COc1ccc(/C=C2/N=C3CCCCCN3C2=O)cc1 4.2%
COc1cccc(/C=C2\N=C3CCCCCN3C2=O)c1 13.8%
COc1ccc(/C=C2\N=C3CCCCCN3C2=O)cc1OC 13.5%
O=c1/c(=C/c2ccc(O)cc2)sc2n1CCCN=2 29.1%
CN(C)c1ccc(/C=c2\sc3n(c2=O)CCCN=3)cc1 7.47%
O=C1/C(=C/c2ccncc2)N=C2CCCCCN12 18.3%
CCC1Sc2ccc(S(=O)(=O)N3CCN(c4ccccc4)CC3)cc2NC1=O (stereo not drawn) -0.58%
O=C1C(=O)N(CCS(=O)(=O)c2ccccc2)c2ccc(F)cc21 3.86%
CN1CC(=O)N(CC(=O)Nc2cccc(S(=O)(=O)N3CCOCC3)c2)C1=O 4.06%
CCCc1nnc(NC(=O)C(=O)NCCN(CC)CC)s1 0.4%
COCCCNC(=O)COc1ccc(-c2nccc(-c3ccccn3)n2)cc1 4.04%
C=CCn1c(SCC(=O)N2CCCC2)nc2c([nH]c3ccccc32)c1=O 5.61%
CCCCn1c(SC(C)C(=O)c2ccc(OC)cc2)nc2cc(S(N)(=O)=O)ccc21 (stereo not drawn) 17.9%
COc1cc(OC)c(C(=O)N/N=C/c2ccoc2)cc1OC 13.6%
O=[N+]([O-])c1ccccc1CNCCCCO 0.09%
O=C(NCCC1=CCCCC1)c1ccc(Cl)c(S(=O)(=O)Nc2ccccc2)c1 -7.13%
Cc1ccc(C)c(NC(=O)CN(C)C(=O)c2nn(C)c(=O)c3ccccc23)c1 6.79%
Nc1c(Cl)ncnc1N/N=C/c1cccc(O)c1 28.2%
COc1ccc(/C=N/Nc2nc(N3CCCCC3)nc(N3CCCCC3)n2)cc1[N+](=O)[O-] 4.11%
COc1ccc(/C=N/Nc2nc(N3CCCC3)nc(N3CCCC3)n2)cc1 -2.38%
CCOc1cc(/C=N/Nc2nnc(C)n2N)ccc1O 24.2%
COc1ccc(/C=N/Nc2nc(Nc3ccccc3)nc(N3CCCCC3)n2)cc1OC -16.1%
COc1ccc(/C=N/Nc2ncnc(Cl)c2N)cc1OC 19%
CCOc1ccc(/C=N/Nc2nc(N3CCCC3)nc(N3CCCC3)n2)cc1OC -0.04%
CCOc1cc(/C=N/Nc2nncc(-c3ccccc3)n2)ccc1O 8.31%
O=c1c(Cl)c(Nc2cccc(Cl)c2)cnn1-c1nc2ccccc2s1 -0.81%
COCCCNC(=O)C(C)N1c2cccc3cccc(c23)S1(=O)=O (stereo not drawn) 3.72%
CCOC(=O)c1sc(=S)n(-c2ccc(OC)cc2)c1N 15.3%
